# Reference: PubChem BioAssay (NCATS)
# Activity calls are given as the source filed them. Calls come from the whole dose curve.
# Experiment: qHTS drug screen for cell cycle checkpoint inhibitors in PARPi-resistant BRCA-mutant ovarian cancer cell lines. (AID 1963452)
# Settings: PEO1/OlaR viability, CellTiter-Glo luminescence, 96 h; for Z-AUC: stronger effect = lower value
# From the text: Women's Malignancies Branch, Center for Cancer Research (CCR),
# National Cancer Institute (NCI), National Institutes of Health (NIH), Bethesda, MD
# Poly (ADP-ribose) polymerase inhibitors (PARPis) have changed the treatment paradigm in breast cancer gene (BRCA) - mutant high-grade serous ovarian carcinoma (HGSC). However, most patients eventually develop resistance to PARPis, highlighting an unmet need for improved therapeutic strategies. Using high-throughput drug screens, we identified ataxia telangiectasia and rad3-related protein/checkpoint kinase 1 (CHK1) pathway inhibitors as cytotoxic and further validated the activity of the CHK1 inhibitor (CHK1i) prexasertib in PARPi-sensitive and -resistant BRCA-mutant HGSC cells and xenograft mouse models. CHK1i monotherapy induced DNA damage, apoptosis, and tumor size reduction. We then conducted a phase 2 study (NCT02203513) of prexasertib in patients with BRCA-mutant HGSC. The treatment was well tolerated but yielded an objective response rate of 6% (1 of 17; one partial response) in patients with previous PARPi treatment. […] BRCA reversion mutation in previously PARPi-treated BRCA-mutant patients was not associated with resistance to CHK1i.
# Among others, 1082 oncology drugs, both approved and investigational, were prioritized based on their status in clinical trial development. […] Drugs with average Z-AUC values less than -1.0 in all three cell lines were classified as "hits" resulting in 151 oncology drug hits. The screen also confirmed cross-resistance between olaparib and other PARPis (rucaparib, niraparib, and talazoparib) in PARPi-resistant PEO1/OlaR and PEO4.
# [1] G. L. Lin, K. M. Wilson, M. Ceribelli, B. Z. Stanton, P. J. Woo, S. Kreimer, E. Y. Qin, X. Zhang, J. Lennon, S. Nagaraja, P. J. Morris, M. Quezada, S. M. Gillespie, D. Y. Duveau, A. M. Michalowski, P. Shinn, R. Guha, M. Ferrer, C. Klumpp-Thomas, S. Michael, C. McKnight, P. Minhas, Z. Itkin, E. H. Raabe, L. Chen, R. Ghanem, A. C. Geraghty, L. Ni, K. I. Andreasson, N. A. Vitanza, K. E.Warren, C. J. Thomas, M. Monje, Therapeutic strategies for diffuse midline glioma from high-throughput combination drug screening. Sci. Transl. Med. 11, (2019).
# [2] T. M. Yamamoto, A. McMellen, Z. L. Watson, J. Aguilera, R. Ferguson, E. Nurmemmedov, T. Thakar, G. L. Moldovan, H. Kim, D. M. Cittelly, A. M. Joglar, E. P. Brennecke, H. Wilson, K. Behbakht, M. J. Sikora, B. G. Bitler, Activation of Wnt signaling promotes olaparib resistant ovarian cancer. Mol. Carcinog. 58, 1770 - 1782 (2019).
# PROTOCOL TABLE (as described by Inglese J, Shamu CE and Guy RK. 2007)
# SEQUENCE No. (e.g., 1, 2, 3, etc.); […] (e.g., Cells, Incubation, Reagent, etc.); VALUE; DESCRIPTION.
# 1; Compounds; 20nL; 1536-well white tissue culture-treated plates.
# 2; Cells; 5 uL; PEO1, PEO4, and PEO1/OlaR cells at 600 cells per well.
# 3; Incubation; 96 hr; 37C, 95% humidity, 5% CO2.
# 4; Reagent; 3 uL; CellTiter-Glo (Promega).
# 5; Incubation; 15 min; room temperature.
# 6; Detection; Luminescence, PHERAstar (BMG Labtech) plate reader.
# NOTES (numbers refer to Sequence numbers above)
# 1. MIPE 5.0 compounds were acoustically dispensed by Echo Acoustic Liquid Handler (Beckman Coulter Life Sciences). Each compound was plated at an 11-point concentration range with 1:3 dilution. Bortezomib, a proteasome inhibitor (final concentration, 20 uM), was used as a positive.
# 2. PEO1, PEO4, and PEO1/OlaR were trypsinized and dispensed in 5 uLof growth medium using a Multidrop Combi dispenser at a density of 600 cells per well to allow compounds to be present during the exponential growth phase.
# 3. Plates were incubated for 96 hours at standard incubator conditions and covered by a stainless steel gasketed lid to prevent evaporation.
# 4. Three microliters of CellTiter-Glo (Promega) were added to each well.
# 5. Plates were incubated at room temperature for 15 min with a stainless-steel lid in place.
# 6. Luminescence readings were taken using PHERAstar (BMG Labtech). […]
# [1] = measured here: PEO1 parental Z-AUC
# Potency is the fitted concentration of half-maximal effect.
Compound,Potency,Z-AUC [1],Z-AUC (measured here: PEO4 Z-AUC),Z-AUC
CC(C)C[C@H](NC(=O)CNC(=O)c1cc(Cl)ccc1Cl)B1OC(=O)CC(CC(=O)O)(C(=O)O)O1 (some centres not stated),43.6 nM (active),-3.29,-3.23,–
CN(C)CC(=O)N1CCC(c2ccc(NC(=O)c3ncc(C#N)[nH]3)c(C3=CCCCC3)c2)CC1,–,-0.797,-0.584,-1.11 (inactive)
COc1ccc(S(=O)(=O)Nc2cc(-c3c(O)ccc4ccccc34)c(O)c3ccccc23)cc1,–,0.417,0.118,0.502 (inactive)
OC[C@H]1OC(O)C[C@@H](O)[C@H]1O (some centres not stated),–,-0.645,-0.88,-0.67 (inactive)
C[C@@H]1CC[C@@]2(OC1)OC1CC3C4CC=C5CC(O)CCC5(C)C4CCC3(C)C1[C@@H]2C (some centres not stated),–,0.314,0.526,0.426 (inactive)
Cc1cncc2cccc(S(=O)(=O)N3CCCN(C(=O)CN)C[C@@H]3C)c12,–,-0.0744,-0.172,-0.369 (inactive)
O=C(NC1CC1)c1cccc(-c2ccc3c(NC(=O)C4CC4)n[nH]c3c2)c1,–,-0.612,-0.0864,-1.31 (inactive)
CC(C)NC[C@@H](C(=O)N1CCN(c2ncnc3c2[C@H](C)C[C@H]3O)CC1)c1ccc(Cl)cc1,–,1.5,1.13,1.25 (inactive)
CNC(=O)Nc1ccc(-c2nc(N3CC4CCC(C3)O4)c3cnn(C4CCC5(CC4)OCCO5)c3n2)cc1,–,-0.236,-1.02,-0.248 (inactive)
CCS(=O)(=O)Nc1ccc2[nH]c(O)c(C(=Nc3ccc(CN4CCCCC4)cc3)c3ccccc3)c2c1,–,-1.2,-1.32,-1.37 (inactive)
OCCNC1CCCc2c1[nH]c1ccc(-c3ccccc3)cc21 (configuration not stated),–,-0.384,0.0631,-0.486 (inactive)
O=C(c1ccc(F)cc1)N1CCC[C@H](c2nc(-c3ccc(F)cc3)no2)C1,–,0.372,0.34,1.14 (inactive)
Nc1ccc(C(=O)Nc2cccc(-c3nc(N4CCOCC4)c4oc5ncccc5c4n3)c2)cn1,–,-0.164,0.731,0.0788 (inactive)
Cc1cnc(NC(=O)Nc2cc(Br)c(C)cc2OC[C@@H]2CNCCO2)cn1,–,-0.193,-0.00574,-0.43 (inactive)
